A short description of assay [1]: qHTS assay to identify small molecule antagonists of the peroxisome proliferator-activated receptor delta (PPARd) signaling pathway - cell viability counter screen (AID 743213; active means well fitted curve in the direction sought with a large enough effect in the repeat runs; an effect the other way counts as inactive or inconclusive; further: nearly all actives have a fitted effect of over 50% in size). The method in brief: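 In this counter screen, HEK293H cells carrying a UAS-beta-lactamase reporter are co-treated with test compounds and 300 nM L165041 (final) for 17 h at 37 C; cell viability is quantified by CellTiter-Glo luminescence.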

Assay [2] deals with Peroxisome proliferator-activated receptor delta (Homo sapiens) (UniProt Q03181). Put plainly: qHTS assay to identify small molecule antagonists of the peroxisome proliferator-activated receptor delta (PPARd) signaling pathway (AID 743215; active means well fitted inhibition curve with a large enough effect in the signal ratio in the repeat runs, not every such curve was filed as active; the % refers to the signal ratio;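 further: cells stimulated with agonist L165041 at 300 nM final during compound exposure; series mostly up to about 62 µM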). The method in brief:
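Inhibition of L165041-driven (300 nM final) PPARd signaling is scored in HEK293H UAS-bla cells. Exposure lasts 17 h at 37 C; beta-lactamase activity is then read by FRET substrate fluorescence after 2 h at room temperature.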

Assay [3] is described as follows: qHTS assay to identify small molecule agonists of the farnesoid-X-receptor (FXR) signaling pathway - cell viability counter screen (AID 743218; active means well fitted curve in the direction sought with a large enough effect in the repeat runs; an effect the other way counts as inactive or inconclusive; further: nearly all actives have a fitted effect of over 45% in size). The procedure, abridged: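 Cytotoxicity counter-screen run in parallel, same wells: FXR-UAS-bla HEK 293T cells dosed 16 h at 37 C, viability read by CellTiter-Glo luminescence after 30 min at room temperature.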
For orientation: In qHTS, concentration-response curves come from the screen itself.

Assay [4] in a line: qHTS assay to identify small molecule antagonists of the farnesoid-X-receptor (FXR) signaling pathway - cell viability counter screen (AID 743221; active means well fitted cell-killing curve with a large enough effect in the repeat runs, not every such curve was filed as active; further: nearly all actives have a fitted effect of over 50% in size). The method in brief:
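CellTiter-Glo, 30 min RT, luminescence; same wells as the LiveBLAzer FRET read. Cells: FXR-UAS-bla HEK 293T. Treatment: compound with chenodeoxycholic acid 50 uM final, 16 h at 37 C.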

Assay [5] has as its target Vitamin D3 receptor (Homo sapiens) (UniProt P11473). Put plainly: qHTS assay to identify small molecule agonists of the vitamin D receptor (VDR) signaling pathway (AID 743222). The method in brief:
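Quantitative HTS agonist-mode screen: compounds in DMSO were pin-transferred onto VDR-bla cells and incubated 16 h at 37C, 5% CO2. Reporter activity was detected with LiveBLAzer B/G FRET substrate after 2 h at room temperature.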

Assay [6] is described as follows: qHTS assay to identify small molecule agonists of the vitamin D receptor (VDR) signaling pathway - cell viability counter screen (AID 743224; active means well fitted curve in the direction sought with a large enough effect in the repeat runs; an effect the other way counts as inactive or inconclusive; further: series mostly up to about 63 µM; nearly all actives have a fitted effect of over 50% in size). The procedure, abridged:
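Viability is measured in the same wells as the VDR-bla reporter assay: after 16 h compound treatment and 2 h substrate loading, CellTiter-Glo is added and luminescence read 30 min later.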

Assay [7] is described as follows: qHTS assay to identify small molecule antagonists of the vitamin D receptor (VDR) signaling pathway - cell viability counter screen (AID 743225; active means well fitted curve in the direction sought with a large enough effect in the repeat runs; an effect the other way counts as inactive or inconclusive; further: nearly all actives have a fitted effect of over 50% in size). The procedure, abridged: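 Cytotoxicity toward the VDR-bla HEK 293T line was scored by ATP-based CellTiter-Glo luminescence, read in the wells already used for the beta-lactamase readout after 16 h compound treatment under 3 nM 1-alpha,25-dihydroxyvitamin D3 stimulation.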

A short description of assay [8]: qHTS assay to identify small molecule agonists of the NFkB signaling pathway (AID 1159509; active means well fitted curve in the direction sought with a large enough effect in the signal ratio in the repeat runs, not every such curve was filed as active; the % refers to the signal ratio; further: series mostly up to about 61 µM). The procedure, abridged: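 ME-180 NFkB-bla, 2,000 cells/well, overnight plating; cpd pinned in DMSO, 5 h 37 C; B/G FRET substrate 1.5 h RT; ex 405, em 460/530 nm.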
Assay [9] in a line: qHTS assay to identify small molecule agonists of the NFkB signaling pathway - cell viability counter screen (AID 1159515). Further: series mostly up to about 61 µM; nearly all actives have a fitted effect of over 55% in size. The procedure, abridged:
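Multiplexed viability readout: after the 5 hr compound exposure and 1.5 hr FRET substrate step, CellTiter-Glo reagent went into the same NFkB-bla ME-180 wells; ATP luminescence was measured after 30 min at room temperature.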

A short description of assay [10]: qHTS assay to identify small molecule agonists of the endoplasmic reticulum stress response signaling pathway (AID 1159516; active means well fitted activation curve with a large enough effect in the signal ratio in the repeat runs, not every such curve was filed as active; the % refers to the signal ratio). The method in brief:
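Tox21 10K library screened in quantitative HTS format on ESRE-bla HeLa cells, a beta-lactamase reporter under ER stress response element control; 5 hr treatment, FRET read.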

The nature of assay [11]: qHTS assay to identify small molecule agonists of the endoplasmic reticulum stress response signaling pathway - cell viability counter screen (AID 1159517). The procedure, abridged:
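ESRE-bla HeLa cells, 1,500 per well, seeded overnight then treated with compounds for 5 hr at 37 C. After the beta-lactamase read, viability in the same wells is measured by CellTiter-Glo luminescence after 30 min at room temperature.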

Assay [12] in a line: qHTS assay to identify small molecule antagonists of the retinoid-related orphan receptor gamma (ROR-gamma) signaling pathway - cell viability counter screen (AID 1159520; active means well fitted curve in the direction sought with a large enough effect in the repeat runs; an effect the other way counts as inactive or inconclusive; further: nearly all actives have a fitted effect of over 50% in size). The method in brief: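 Tet-on ROR gamma CHO cells were given compounds for 2 hr, then doxycycline hyclate at 1 uM final, and incubated 16 hr at 37 C. Viability was measured as ATP content by CellTiter-Glo luminescence.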

In assay [13] the target is Nuclear receptor ROR-gamma (Homo sapiens) (UniProt P51449). Nature of the assay: qHTS assay to identify small molecule antagonists of the retinoid-related orphan receptor gamma (ROR-gamma) signaling pathway (AID 1159521; active means well fitted curve in the direction sought with a large enough effect in the repeat runs; an effect the other way counts as inactive or inconclusive; further: nearly all actives have a fitted effect of over 50% in size; further: potency means the concentration at half of the fitted maximal effect). The procedure, abridged:
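Readout: ONE-Glo luciferase luminescence, 30 min at room temperature. System: Tet-on RORγ CHO, RORE-LUC. Sequence: compound 2 h, doxycycline 1 uM final, 16 h at 37 C.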

Assay [14] in a line: qHTS assay to identify small molecule agonists of the AP-1 signaling pathway - cell viability counter screen (AID 1159525). Further: nearly all actives have a fitted effect of over 55% in size. The procedure, abridged:
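AP-1-bla ME-180 cells in Opti-MEM with 0.5% dialyzed FBS, compound exposure 5 h at 37 C in 15-point titration. Viability read in the same wells as ATP content by CellTiter-Glo luminescence, normalised to tetra-n-octylammonium bromide and DMSO controls.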

Assay [15] in a line: qHTS assay to identify small molecule agonists of the AP-1 signaling pathway (AID 1159526).
In assay [16] the target is Peroxisome proliferator-activated receptor delta (Homo sapiens) (UniProt Q03181). Nature of the assay: qHTS assay to identify small molecule agonists of the peroxisome proliferator-activated receptor delta (PPARd) signaling pathway (AID 743212). The procedure, abridged: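 GeneBLAzer UAS-bla HEK293H cells carrying a PPARδ construct were exposed to compounds at 37 °C. Beta-lactamase activity was read by FRET fluorescence after 2 h at room temperature with LiveBLAzer B/G substrate.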

Assay [17] concerns the target Bile acid receptor (Homo sapiens) (UniProt Q96RI1). Put plainly: qHTS assay to identify small molecule agonists of the farnesoid-X-receptor (FXR) signaling pathway (AID 743220; active means well fitted activation curve with a large enough effect in the signal ratio in the repeat runs, not every such curve was filed as active; the % refers to the signal ratio). The method in brief:
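Beta-lactamase reporter under UAS control in GeneBLAzer FXR HEK 293T cells (5000/well) measured with LiveBLAzer FRET substrate after 2 h at room temperature. Compound exposure lasted 16 h at 37C.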

Assay [18] has as its target Vitamin D3 receptor (Homo sapiens) (UniProt P11473). Put plainly: qHTS assay to identify small molecule antagonists of the vitamin D receptor (VDR) signaling pathway (AID 743223; active means well fitted inhibition curve with a large enough effect in the signal ratio in the repeat runs, not every such curve was filed as active; the % refers to the signal ratio). The method in brief:
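After VDR-bla cells are plated and left 4 h at 37C, DMSO-dissolved compounds and 3 nM (final) calcitriol agonist are added. Incubation continues 16 h at 37C; FRET beta-lactamase substrate then develops 2 h at room temperature.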

The target of assay [19] is Retinoic acid receptor RXR-alpha (Homo sapiens) (UniProt P19793). Put plainly: qHTS assay to identify small molecule agonists of the RXR signaling pathway (AID 1159527). Further: nearly all actives have a fitted effect of over 35% in size. The method in brief: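 Reporter activation is measured as beta-lactamase activity via FRET substrate cleavage (emission 460/530 nm) in HEK 293T cells expressing an RXR-alpha-driven bla construct, following 16 hr compound exposure at 37 C.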

Assay [20] concerns the target Bile acid receptor (Homo sapiens) (UniProt Q96RI1). Put plainly: qHTS assay to identify small molecule antagonists of the farnesoid-X-receptor (FXR) signaling pathway (AID 743217; active means well fitted inhibition curve with a large enough effect in the signal ratio in the repeat runs, not every such curve was filed as active; the % refers to the signal ratio). The method in brief:
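Antagonist mode against 50 uM (final) chenodeoxycholic acid stimulation in FXR-bla HEK 293T cells, 16 h at 37 °C. Inhibition detected as reduced beta-lactamase activity via LiveBLAzer B/G FRET fluorescence after 2 h at room temperature.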

Molecules are shown by their SMILES. Inconclusive results are not listed. Calls of active or inactive are those of the source. Unless noted, the call rests on the fitted dose curve.

Chain of Retinoic acid receptor RXR-alpha (Homo sapiens) (P19793 whole entry, looked up): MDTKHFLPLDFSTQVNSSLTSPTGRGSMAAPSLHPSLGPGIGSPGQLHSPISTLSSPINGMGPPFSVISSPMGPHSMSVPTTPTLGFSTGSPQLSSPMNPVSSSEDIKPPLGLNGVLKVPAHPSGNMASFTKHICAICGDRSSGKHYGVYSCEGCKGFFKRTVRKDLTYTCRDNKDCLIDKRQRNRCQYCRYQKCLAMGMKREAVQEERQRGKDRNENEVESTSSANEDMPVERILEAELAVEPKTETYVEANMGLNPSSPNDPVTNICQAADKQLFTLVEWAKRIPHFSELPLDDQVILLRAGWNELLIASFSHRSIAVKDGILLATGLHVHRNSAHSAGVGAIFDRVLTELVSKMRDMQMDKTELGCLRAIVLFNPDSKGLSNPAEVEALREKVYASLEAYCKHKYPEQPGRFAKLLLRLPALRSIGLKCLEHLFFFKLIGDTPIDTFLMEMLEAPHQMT
Chain of Bile acid receptor (Homo sapiens) (Q96RI1 whole entry, looked up): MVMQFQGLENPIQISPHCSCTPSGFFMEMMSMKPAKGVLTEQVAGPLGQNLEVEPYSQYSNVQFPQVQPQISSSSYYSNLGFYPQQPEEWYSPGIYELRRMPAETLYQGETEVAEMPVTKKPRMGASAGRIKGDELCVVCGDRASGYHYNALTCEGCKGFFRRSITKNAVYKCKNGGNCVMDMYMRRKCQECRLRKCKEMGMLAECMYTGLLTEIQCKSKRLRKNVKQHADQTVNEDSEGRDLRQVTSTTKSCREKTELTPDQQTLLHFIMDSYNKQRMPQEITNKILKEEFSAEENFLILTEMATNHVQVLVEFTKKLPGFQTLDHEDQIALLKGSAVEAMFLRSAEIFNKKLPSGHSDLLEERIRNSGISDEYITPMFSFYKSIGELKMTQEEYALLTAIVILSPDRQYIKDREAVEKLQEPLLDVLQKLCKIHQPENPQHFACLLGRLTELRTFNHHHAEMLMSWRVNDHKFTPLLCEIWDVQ
Chain of Peroxisome proliferator-activated receptor delta (Homo sapiens) (Q03181 whole entry, looked up): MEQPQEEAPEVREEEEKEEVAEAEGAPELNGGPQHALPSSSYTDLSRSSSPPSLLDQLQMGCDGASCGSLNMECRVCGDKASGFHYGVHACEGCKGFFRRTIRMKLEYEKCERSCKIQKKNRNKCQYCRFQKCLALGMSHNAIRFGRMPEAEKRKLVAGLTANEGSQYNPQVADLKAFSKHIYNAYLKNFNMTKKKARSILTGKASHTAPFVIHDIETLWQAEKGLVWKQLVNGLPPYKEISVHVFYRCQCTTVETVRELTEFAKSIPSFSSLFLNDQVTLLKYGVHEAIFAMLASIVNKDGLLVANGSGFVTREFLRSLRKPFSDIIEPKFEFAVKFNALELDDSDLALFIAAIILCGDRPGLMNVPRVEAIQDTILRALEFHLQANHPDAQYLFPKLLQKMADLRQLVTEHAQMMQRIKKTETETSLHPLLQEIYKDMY
Chain of Vitamin D3 receptor (Homo sapiens) (P11473 whole entry, looked up): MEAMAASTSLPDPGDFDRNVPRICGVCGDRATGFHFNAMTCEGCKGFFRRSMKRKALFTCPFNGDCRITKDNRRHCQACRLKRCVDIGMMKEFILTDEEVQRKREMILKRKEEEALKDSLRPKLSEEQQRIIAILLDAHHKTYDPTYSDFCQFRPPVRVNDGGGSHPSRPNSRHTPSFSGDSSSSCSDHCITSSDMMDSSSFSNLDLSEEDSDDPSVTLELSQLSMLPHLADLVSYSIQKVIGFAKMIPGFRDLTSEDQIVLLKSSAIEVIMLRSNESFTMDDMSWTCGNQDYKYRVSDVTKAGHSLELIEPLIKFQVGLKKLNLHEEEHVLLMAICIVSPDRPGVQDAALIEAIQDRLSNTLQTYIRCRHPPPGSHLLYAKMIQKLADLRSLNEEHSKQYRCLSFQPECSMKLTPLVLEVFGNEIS

In the case of `CCOc1nc(C(Cl)(Cl)Cl)ns1`, the compound was classed as inactive in assay [1], in assay [2], in assay [4], in assay [5], in assay [7] and in assay [8]. Further, the outcome in [9], in assay [10] and in [15] was inactive. Moreover, the Potency entry in assay [3], in assay [6], in assay [11], in [12], in assay [13] and in [14] was “inactive” in each case.
Regarding `CC1=C(C(=O)Nc2ccccc2)S(=O)(=O)CCO1`, the outcome in assay [8], in [9], in assay [10] and in assay [15] was inactive. Further, the Potency result in assay [11] and in [12] was “inactive” each time. Moreover, the Potency in assay [13] is 27.3 µM (active).
Regarding `[Cl][Sn]([Cl])([Cl])[Cl]`, the compound was called inactive in assay [16], in [1], in assay [4], in assay [5], in [7] and in assay [8]. Also, the call in assay [9], in assay [10] and in assay [15] was inactive. Further, the Potency entry in assay [3], in [6], in assay [11], in assay [12], in assay [13] and in assay [14] was “inactive” throughout.
Consider `CCCSP(=O)(OCC)Oc1ccc(Br)cc1Cl` (stereo unspecified), for which the compound was called inactive in [16], in assay [2], in [17], in assay [4], in assay [5] and in [18]. Moreover, the outcome in assay [7], in assay [8], in assay [9], in assay [10] and in assay [15] was inactive. Besides, the Potency result in [11], in assay [12], in assay [13] and in assay [14] was “inactive” in each case.
For `ClCCCN1CCN(c2cccc(Cl)c2)CC1`, the compound was classed as inactive in assay [16], in [1], in assay [2], in assay [4], in assay [8] and in [9]. For the same compound, the compound was called inactive in [10]. The Potency result in assay [6], in assay [11], in [12], in assay [13], in assay [14] and in assay [19] was “inactive” throughout.
With `CC(C=O)Cc1ccc2c(c1)OCO2` (stereo unspecified), the compound was classed as inactive in [16], in [1], in assay [2], in assay [17], in assay [4] and in [5]. The call in [7], in assay [8], in [9] and in assay [10] was inactive. In addition, the Potency entry in [20], in assay [3], in assay [11], in assay [12], in assay [13] and in assay [14] was “inactive” throughout. In addition, the Potency result in assay [19] was “inactive”.
Regarding `CC1CN1P(=O)(N1CC1C)N1CC1C` (stereo unspecified), the outcome in assay [1], in [4], in assay [5], in assay [18], in [7] and in assay [8] was inactive. Also, the compound was classed as inactive in assay [9] and in assay [10]. The Potency entry in assay [3], in [6], in assay [11], in assay [12], in assay [13] and in assay [14] was “inactive” throughout.
Take `O=C(N[C@H]1CN2CCC1CC2)c1cc2ccoc2cn1`: the outcome in assay [1], in assay [4], in assay [7], in assay [8], in assay [9] and in assay [10] was inactive. Also, the result in assay [15] was inactive. The Potency entry in assay [3], in [6], in [11], in [12], in assay [13] and in assay [14] was “inactive” each time.
Consider `[O]=[Cd]`, for which the result in assay [16], in [2], in assay [4], in assay [5], in [7] and in [8] was inactive. Further, the outcome in assay [9] and in assay [10] was inactive. Also, the Potency result in [3], in assay [6], in [11], in [12] and in [13] was “inactive” each time.
As to `CC1(C(=O)Nc2ccc(O)c(Cl)c2Cl)CCCCC1`, the call in assay [16], in assay [1], in assay [2], in [17], in assay [5] and in assay [8] was inactive. The call in assay [9] and in [10] was inactive. Further, the Potency entry in [11], in assay [12], in assay [13] and in [19] was “inactive” in each case.
Consider `CCOP(=S)(OCC)SCSc1ccc(Cl)cc1`, for which the call in assay [1], in assay [2], in assay [17], in assay [4], in [5] and in assay [7] was inactive. In addition, the outcome in assay [8], in [9], in assay [10] and in assay [15] was inactive. Further, the Potency entry in [20], in assay [3], in assay [6], in [11], in assay [12] and in assay [13] was “inactive” each time. The Potency entry in [14] is “inactive”.

For the origin of these results see PubChem BioAssay (Tox21).
